# In PubChem BioAssay (Tox21):
# Several values for one entry are separate records, joined by “and”; a condition that tells them apart may be missing. Identical values can stand only once. Records with an inconclusive call do not appear. Where a call stands in place of a potency, no number is given. More than one record can exist for a structure, and the calls need not agree. Activity calls are given as the source filed them. Unless noted, calls follow the shape of the dose curve; as a rule, active = well fitted curve in the direction sought with a large enough effect in the repeat runs; inconclusive = weak or mixed curves; inactive = no such curve, though single readings can be large; an effect the other way counts as inactive or inconclusive.
# How the values were obtained:
# [1] = Human pregnane X receptor (PXR) small molecule agonists, qHTS cell viability counter screen (AID 1346977); also: nearly all actives have a fitted effect of over 50% in size; also: potency is read from the fitted curve at half-maximal effect
# How it was run: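 Measures live-cell protease fluorescence (CellTiter-Fluor) in PXR-Luc HepG2 cells treated 24hr with compounds at 37C. Cells had 5hr to attach before pin transfer of DMSO solutions.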
# [2] = Caspase-3/7 induction in HepG2 cells by small molecules, qHTS assay (AID 1346978); also: nearly all actives have a fitted effect of over 15% in size
# How it was run: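 Wild-type HepG2 cells, 2,000/well, settled 5 hr at 37 C and 5% CO2, then compound-treated for 17 hr; caspase-3/7 activity read by luminescent Caspase-Glo 3/7 after 30 min at room temperature.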
# [3] = Caspase-3/7 induction in CHO-K1 cells by small molecules, qHTS cell viability counter screen (AID 1346979); also: nearly all actives have a fitted effect of over 35% in size; also: potency is read from the fitted curve at half-maximal effect
# How it was run: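 In the same wells as the caspase read, viability of compound-treated wild-type CHO-K1 cells was assessed using CellTiter-Fluor, added after 16hr at 37C and measured by fluorescence following 1hr further incubation.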
# [4] = Caspase-3/7 induction in CHO-K1 cells by small molecules, qHTS assay (AID 1346980); also: nearly all actives have a fitted effect of over 15% in size; also: potency is read from the fitted curve at half-maximal effect
# How it was run: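 Wild-type CHO-K1 cells exposed to compounds for 17hr at 37 C, 5% CO2. Caspase-3/7 activity then measured by Caspase-Glo 3/7 luminescence after 30min at room temperature.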
# [5] = Caspase-3/7 induction in HepG2 cells by small molecules, qHTS cell viability counter screen (AID 1346981); also: nearly all actives have a fitted effect of over 30% in size; also: potency is read from the fitted curve at half-maximal effect
# How it was run: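 Cell viability is measured as a cytotoxicity counter screen alongside the Caspase-Glo 3/7 readout in identical wells. Wild-type HepG2 cells are treated with test compounds for 16 hr at 37 C before CellTiter-Fluor addition and a 1-hr incubation.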
# [6] = target: Acetylcholinesterase (Homo sapiens) (UniProt P22303); test: Acetylcholinesterase (AChE) small molecule antagonists: colormetric cell-based qHTS assay (AID 1347395; calls by dose curve; also: nearly all actives have a fitted effect of over 30% in size; also: potency is read from the fitted curve at half-maximal effect)
# How it was run: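 Endogenous AChE of human neuroblastoma SH-SY5Y cells was measured with an Ellman-type DTNB/acetylthiocholine mix. Compound pretreatment lasted 30 min at 37 C; substrate reaction ran 90 min at 37 C.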
# [7] = target: Acetylcholinesterase (Homo sapiens) (UniProt P22303); test: Acetylcholinesterase (AChE) small molecule antagonists: enzyme-based qHTS assay (AID 1347397; calls by dose curve; also: nearly all actives have a fitted effect of over 55% in size); details: Potency: AChE enzyme activity inhibition
# How it was run: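 Colorimetric DTNB read-out of thiocholine released from acetylthiocholine by recombinant human AChE (50 mU/mL as dispensed). Compounds were preincubated 30 min at RT before substrate/DTNB addition, with a 10 min RT reaction.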
# [8] = target: Acetylcholinesterase (Homo sapiens) (UniProt P22303); test: Acetylcholinesterase (AChE) small molecule antagonists: fluorescence cell-based qHTS assay (AID 1347398; calls by dose curve; also: nearly all actives have a fitted effect of over 50% in size); details: Potency: AChE activity
# How it was run: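 SH-SY5Y, 2,000 cells/well, attached overnight; cmpd 30 min 37 C; acetylthiocholine/Thiolite Green cocktail 40 min RT; fluorescence Ex/Em 490/520 nm.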
# [9] = target: Acetylcholinesterase (Homo sapiens) (UniProt P22303); test: Acetylcholinesterase (AChE) small molecule antagonists: enzyme-based qHTS assay with human liver microsomes (AID 1347399; calls by dose curve; also: nearly all actives have a fitted effect of over 60% in size); details: Potency: qHTS inhibition
# How it was run: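 Recombinant human AChE (50 mU/mL in the enzyme mix) and human liver microsomes (0.25 mg/mL final) were preincubated with compound and NADPH (0.25 mg/mL final) for 30 min at 37 C. Acetylthiocholine/DTNB was then added; thiocholine was read colorimetrically after 10 min at room temperature.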
# [10] = target: Cytochrome P450 2D6 (Homo sapiens) (UniProt P10635); test: Cytochrome P450 Family 2 Subfamily D Member 6 (CYP2D6) small molecule antagonists: luciferase reporter qHTS assay (AID 1671196); also: nearly all actives have a fitted effect of over 50% in size; also: potency is read from the fitted curve at half-maximal effect
# How it was run: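 Enzyme and proluciferin substrate were first combined with test chemical for 10 min at room temperature. Adding NADPH regeneration solution started a 1 h reaction, stopped with luciferin detection reagent and read by luminescence 20 min later.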
# [11] = target: Cytochrome P450 2C19 (Homo sapiens) (UniProt P33261); test: Cytochrome P450 Family 2 Subfamily C Member 19 (CYP2C19) small molecule antagonists: luciferase reporter qHTS assay (AID 1671197); also: nearly all actives have a fitted effect of over 65% in size; also: potency is read from the fitted curve at half-maximal effect
# How it was run: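 Light output is proportional to CYP2C19 activity: proluciferin substrate is converted to luciferin, then detected by a luciferin detection reagent that also stops the 1 h, 37C NADPH-driven reaction. Ketoconazole serves as positive control.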
# [12] = target: Cytochrome P450 2C9 (Homo sapiens) (UniProt P11712); test: Cytochrome P450 Family 2 Subfamily C Member 9 (CYP2C9) small molecule antagonists: luciferase reporter qHTS assay (AID 1671198); also: nearly all actives have a fitted effect of over 50% in size; also: potency is read from the fitted curve at half-maximal effect
# How it was run: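 P450-Glo proluciferin substrate with CYP2C9 enzyme; 10 min RT preincubation, then NADPH regeneration 1 h at 37C; luciferin detection reagent 20 min RT, luminescence in relative luminescence units.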
# [13] = target: Cytochrome P450 1A2 (Homo sapiens) (UniProt P05177); test: Cytochrome P450 Family 1 Subfamily A Member 2 (CYP1A2) small molecule antagonists: luciferase reporter qHTS assay (AID 1671199); also: nearly all actives have a fitted effect of over 50% in size; also: potency is read from the fitted curve at half-maximal effect
# How it was run: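 Compounds were incubated with CYP1A2 and a luminogenic proluciferin substrate for 10 min at room temperature before the reaction was started with NADPH regeneration solution. After 1 h, detection reagent was added and light output, proportional to CYP activity, was recorded.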
# [14] = target: Voltage-gated inwardly rectifying potassium channel KCNH2 (Homo sapiens) (UniProt Q12809); test: Human Ether-a-go-go-Related Gene (hERG) channel small molecule antagonists: fluorescence cell-based qHTS assay (AID 1671200); also: nearly all actives have a fitted effect of over 50% in size; also: potency is read from the fitted curve at half-maximal effect
# How it was run: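 Quantitative HTS in hERG-U2OS cells: thallium entry through the channel reports activity, read as continuous 480/540 nm fluorescence over 2 min after stimulus addition.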
# [15] = target: Cytochrome P450 3A4 (Homo sapiens) (UniProt P08684); test: Cytochrome P450 Family 3 Subfamily A Member 4 (CYP3A4) small molecule antagonists: luciferase reporter qHTS assay (AID 1671201); also: nearly all actives have a fitted effect of over 50% in size; also: potency is read from the fitted curve at half-maximal effect
# How it was run: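 Inhibition of CYP3A4 is measured as loss of light: the enzyme converts a proluciferin substrate to luciferin, detected luminescently. Reaction ran 1 h at room temperature with NADPH regeneration after a 10 min compound preincubation.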
# [16] = target: Nuclear receptor subfamily 1 group I member 2 (Homo sapiens) (UniProt O75469); test: Human pregnane X receptor (PXR) small molecule agonists, qHTS assay (AID 1346982); also: nearly all actives have a fitted effect of over 35% in size; also: potency is read from the fitted curve at half-maximal effect
# How it was run: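 Cells: HepG2 stably carrying PXR-Luc. Medium held 5% charcoal-stripped FBS. Compounds in DMSO added after 5 hr plating, incubated 24 hr, then luminescence quantified with ONE-Glo.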
# [17] = target: Nuclear receptor subfamily 1 group I member 2 (Rattus norvegicus) (UniProt Q9R1A7); test: Rat pregnane X receptor (rPXR) activation by small molecules, qHTS assay (AID 1346983); details: rPXR luciferase reporter cells, One-Glo luminescence, 24 h; max activation: stronger effect = higher value; also: nearly all actives have a fitted effect of over 20% in size
# How it was run: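 Cell-based rPXR activation assay: rPXR cells, 2,000 per well, rested 5hr at 37 C, then exposed to compounds in DMSO for 24 hr at 37 C. Luciferase activity read by One-Glo luminescence after 30 min at room temperature.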
# [18] = target: Nuclear receptor subfamily 1 group I member 2 (Homo sapiens) (UniProt O75469); test: CYP3A4 induction through human pregnane X receptor (PXR) by small molecules, qHTS assay (AID 1346984); also: nearly all actives have a fitted effect of over 40% in size
# How it was run: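 Quantitative HTS in DPX-2 cells, i.e. HepG2 transfected with PXR response element and CYP3A4-promoter luciferase. Compounds in DMSO incubated 24hr at 37C; then P450-Glo CYP3A4 substrate, 3uM final, 3hr; One-Glo luminescence.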
# [19] = target: Nuclear receptor subfamily 1 group I member 2 (Homo sapiens) (UniProt O75469); test: Human pregnane X receptor (PXR) activation by small molecules, qHTS assay (AID 1346985); also: nearly all actives have a fitted effect of over 40% in size
# How it was run: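 DPX-2 cells (HepG2 co-transfected with a PXR response element and a CYP3A4-promoter luciferase construct) were seeded at 2,000 per well, rested 5 hr at 37C, then exposed to DMSO-dissolved compounds for 24 hr. Activation was read as luciferase luminescence.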
# Chain of Cytochrome P450 1A2 (Homo sapiens) (P05177 whole entry, looked up): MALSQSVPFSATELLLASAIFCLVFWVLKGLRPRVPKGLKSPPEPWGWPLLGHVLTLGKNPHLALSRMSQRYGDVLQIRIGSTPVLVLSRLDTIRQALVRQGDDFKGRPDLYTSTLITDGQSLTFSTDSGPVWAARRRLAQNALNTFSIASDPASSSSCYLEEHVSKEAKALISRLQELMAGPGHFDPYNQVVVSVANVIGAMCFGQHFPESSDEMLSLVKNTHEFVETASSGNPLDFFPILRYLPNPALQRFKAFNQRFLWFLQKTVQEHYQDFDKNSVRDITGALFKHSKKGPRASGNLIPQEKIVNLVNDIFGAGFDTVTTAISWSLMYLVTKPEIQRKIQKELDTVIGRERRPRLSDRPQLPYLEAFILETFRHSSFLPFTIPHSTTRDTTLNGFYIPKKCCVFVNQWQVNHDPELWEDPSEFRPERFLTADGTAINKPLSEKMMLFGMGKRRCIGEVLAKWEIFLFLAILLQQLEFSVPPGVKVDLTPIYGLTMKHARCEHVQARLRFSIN
# Chain of Cytochrome P450 2D6 (Homo sapiens) (P10635 whole entry, looked up): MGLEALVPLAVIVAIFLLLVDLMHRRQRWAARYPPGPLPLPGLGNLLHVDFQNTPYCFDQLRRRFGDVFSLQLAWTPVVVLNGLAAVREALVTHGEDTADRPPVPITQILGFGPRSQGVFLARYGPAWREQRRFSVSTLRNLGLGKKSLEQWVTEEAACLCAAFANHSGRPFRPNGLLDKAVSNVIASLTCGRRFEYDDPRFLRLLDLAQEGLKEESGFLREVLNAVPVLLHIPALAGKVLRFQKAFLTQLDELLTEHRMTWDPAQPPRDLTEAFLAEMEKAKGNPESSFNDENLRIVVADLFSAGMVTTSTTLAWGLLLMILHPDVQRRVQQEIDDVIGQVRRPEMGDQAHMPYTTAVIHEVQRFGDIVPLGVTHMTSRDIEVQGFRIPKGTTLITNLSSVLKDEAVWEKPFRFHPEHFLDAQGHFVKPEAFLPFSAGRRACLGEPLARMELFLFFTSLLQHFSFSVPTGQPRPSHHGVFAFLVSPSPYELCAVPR
# Chain of Nuclear receptor subfamily 1 group I member 2 (Rattus norvegicus) (Q9R1A7 whole entry, looked up): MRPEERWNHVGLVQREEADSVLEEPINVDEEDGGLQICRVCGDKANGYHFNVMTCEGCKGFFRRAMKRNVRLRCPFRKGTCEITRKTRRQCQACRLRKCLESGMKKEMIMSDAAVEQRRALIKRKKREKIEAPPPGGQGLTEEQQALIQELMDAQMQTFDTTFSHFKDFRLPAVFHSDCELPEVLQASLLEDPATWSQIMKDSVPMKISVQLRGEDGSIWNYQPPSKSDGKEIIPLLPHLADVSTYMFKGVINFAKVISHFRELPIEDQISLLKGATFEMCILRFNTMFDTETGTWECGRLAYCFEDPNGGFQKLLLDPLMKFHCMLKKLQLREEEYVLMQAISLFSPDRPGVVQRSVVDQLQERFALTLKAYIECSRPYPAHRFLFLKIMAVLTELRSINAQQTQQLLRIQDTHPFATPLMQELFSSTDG
# Chain of Voltage-gated inwardly rectifying potassium channel KCNH2 (Homo sapiens) (Q12809 whole entry, looked up): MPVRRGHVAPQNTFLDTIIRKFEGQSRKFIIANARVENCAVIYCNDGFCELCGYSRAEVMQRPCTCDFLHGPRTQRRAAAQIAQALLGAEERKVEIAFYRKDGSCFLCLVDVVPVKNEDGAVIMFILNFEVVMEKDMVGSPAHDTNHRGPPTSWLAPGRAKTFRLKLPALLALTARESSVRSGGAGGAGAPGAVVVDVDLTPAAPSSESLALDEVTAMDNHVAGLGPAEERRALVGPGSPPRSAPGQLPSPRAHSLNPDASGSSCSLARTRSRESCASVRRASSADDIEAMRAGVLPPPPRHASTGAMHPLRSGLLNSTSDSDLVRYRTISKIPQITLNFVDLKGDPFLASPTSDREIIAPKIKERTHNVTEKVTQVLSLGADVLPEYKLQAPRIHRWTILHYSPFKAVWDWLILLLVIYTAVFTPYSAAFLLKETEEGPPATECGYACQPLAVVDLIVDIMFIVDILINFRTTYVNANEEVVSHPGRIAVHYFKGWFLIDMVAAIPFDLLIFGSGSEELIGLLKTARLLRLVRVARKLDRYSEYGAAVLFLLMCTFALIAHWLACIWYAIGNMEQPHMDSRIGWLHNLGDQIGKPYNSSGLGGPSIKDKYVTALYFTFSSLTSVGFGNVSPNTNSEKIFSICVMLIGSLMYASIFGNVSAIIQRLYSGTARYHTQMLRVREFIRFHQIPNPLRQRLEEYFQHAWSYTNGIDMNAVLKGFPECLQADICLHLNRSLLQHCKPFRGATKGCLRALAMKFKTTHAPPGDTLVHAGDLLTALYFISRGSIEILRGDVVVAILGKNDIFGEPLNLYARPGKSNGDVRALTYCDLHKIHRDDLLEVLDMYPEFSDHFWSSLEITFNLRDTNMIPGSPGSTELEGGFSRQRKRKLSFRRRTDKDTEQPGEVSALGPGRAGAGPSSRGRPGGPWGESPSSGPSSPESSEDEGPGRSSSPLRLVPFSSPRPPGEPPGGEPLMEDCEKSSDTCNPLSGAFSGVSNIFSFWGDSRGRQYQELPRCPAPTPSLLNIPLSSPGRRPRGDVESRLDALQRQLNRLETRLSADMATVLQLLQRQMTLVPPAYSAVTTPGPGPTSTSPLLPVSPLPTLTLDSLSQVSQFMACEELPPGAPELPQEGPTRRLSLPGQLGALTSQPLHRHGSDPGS
# Chain of Cytochrome P450 3A4 (Homo sapiens) (P08684 whole entry, looked up): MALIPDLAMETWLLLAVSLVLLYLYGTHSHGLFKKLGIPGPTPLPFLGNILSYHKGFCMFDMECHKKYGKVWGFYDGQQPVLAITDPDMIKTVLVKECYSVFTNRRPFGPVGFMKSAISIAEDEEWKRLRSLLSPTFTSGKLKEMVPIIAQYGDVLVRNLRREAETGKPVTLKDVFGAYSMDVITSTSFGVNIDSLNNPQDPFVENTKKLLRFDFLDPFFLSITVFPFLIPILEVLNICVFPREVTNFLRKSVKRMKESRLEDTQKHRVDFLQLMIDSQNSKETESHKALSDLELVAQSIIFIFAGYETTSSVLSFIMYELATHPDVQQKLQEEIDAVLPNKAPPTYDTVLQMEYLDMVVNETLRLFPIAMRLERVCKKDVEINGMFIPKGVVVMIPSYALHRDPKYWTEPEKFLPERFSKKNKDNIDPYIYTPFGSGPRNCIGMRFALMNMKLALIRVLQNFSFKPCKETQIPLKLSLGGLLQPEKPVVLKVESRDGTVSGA
# Chain of Cytochrome P450 2C19 (Homo sapiens) (P33261 whole entry, looked up): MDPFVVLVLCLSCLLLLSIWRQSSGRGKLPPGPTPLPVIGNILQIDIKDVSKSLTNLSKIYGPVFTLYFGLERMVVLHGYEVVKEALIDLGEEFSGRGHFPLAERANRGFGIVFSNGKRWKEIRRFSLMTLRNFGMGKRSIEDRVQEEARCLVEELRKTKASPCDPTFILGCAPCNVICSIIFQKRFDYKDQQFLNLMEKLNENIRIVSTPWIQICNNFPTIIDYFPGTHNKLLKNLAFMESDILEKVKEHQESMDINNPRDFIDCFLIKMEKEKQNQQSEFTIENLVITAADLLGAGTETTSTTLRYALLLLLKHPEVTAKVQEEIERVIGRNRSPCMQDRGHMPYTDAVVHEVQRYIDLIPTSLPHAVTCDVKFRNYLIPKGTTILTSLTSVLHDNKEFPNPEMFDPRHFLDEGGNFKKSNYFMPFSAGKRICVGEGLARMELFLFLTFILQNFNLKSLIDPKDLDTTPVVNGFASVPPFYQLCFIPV
# Chain of Acetylcholinesterase (Homo sapiens) (P22303 whole entry, looked up): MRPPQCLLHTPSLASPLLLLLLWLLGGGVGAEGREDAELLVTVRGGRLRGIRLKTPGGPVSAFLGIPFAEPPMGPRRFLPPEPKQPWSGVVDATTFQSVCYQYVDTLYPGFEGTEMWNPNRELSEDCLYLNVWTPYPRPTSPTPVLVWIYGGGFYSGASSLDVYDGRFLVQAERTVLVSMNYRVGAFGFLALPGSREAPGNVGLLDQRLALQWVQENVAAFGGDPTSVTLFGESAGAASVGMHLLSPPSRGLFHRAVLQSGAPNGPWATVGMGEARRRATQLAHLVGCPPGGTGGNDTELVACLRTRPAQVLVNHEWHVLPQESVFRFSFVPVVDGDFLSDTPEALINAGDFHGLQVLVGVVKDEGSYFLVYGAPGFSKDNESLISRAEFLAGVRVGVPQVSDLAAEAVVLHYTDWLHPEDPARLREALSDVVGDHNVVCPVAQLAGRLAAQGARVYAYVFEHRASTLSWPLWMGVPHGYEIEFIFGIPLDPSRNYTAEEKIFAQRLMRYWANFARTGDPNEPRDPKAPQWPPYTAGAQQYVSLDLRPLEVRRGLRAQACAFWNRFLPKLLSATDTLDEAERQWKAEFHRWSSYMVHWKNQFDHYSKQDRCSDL
# Chain of Cytochrome P450 2C9 (Homo sapiens) (P11712 whole entry, looked up): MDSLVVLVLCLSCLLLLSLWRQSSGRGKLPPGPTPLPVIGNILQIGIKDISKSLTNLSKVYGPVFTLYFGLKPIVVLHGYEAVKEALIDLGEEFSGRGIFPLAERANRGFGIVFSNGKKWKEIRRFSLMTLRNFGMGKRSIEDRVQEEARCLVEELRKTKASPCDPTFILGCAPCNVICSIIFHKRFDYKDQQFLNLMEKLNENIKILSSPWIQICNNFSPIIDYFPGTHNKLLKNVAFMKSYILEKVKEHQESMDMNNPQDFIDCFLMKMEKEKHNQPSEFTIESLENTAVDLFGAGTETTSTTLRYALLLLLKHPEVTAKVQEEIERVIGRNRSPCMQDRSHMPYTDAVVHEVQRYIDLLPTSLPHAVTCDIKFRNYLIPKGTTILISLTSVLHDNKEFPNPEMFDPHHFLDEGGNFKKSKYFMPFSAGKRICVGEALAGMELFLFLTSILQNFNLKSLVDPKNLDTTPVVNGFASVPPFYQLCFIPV
SMILES,Potency [1],Potency [2],Potency [3],Potency [4],Potency [5],Potency [6],Potency [7],Potency [8],Potency [9],Potency [10],Potency [11],Potency [12],Potency [13],Potency [14],Potency [15],Potency [16],max activation [17],Potency [18],Potency [19]
CCCCCCC#N,inactive,inactive,inactive,inactive,inactive,inactive,inactive,inactive,inactive,38.7 µM (active),68.8 µM (active),inactive,38.7 µM (active),inactive,inactive,,,,
CCOP(=S)(OCC)Oc1cc(Cl)c(Br)cc1Cl,inactive,inactive,inactive,inactive,inactive,,,,,inactive,0.71 µM (active),2 µM (active),3.56 µM (active),inactive,2.24 µM (active),61.1 µM (active),,,
C=CCN1CC[C@]23c4c5ccc(O)c4O[C@H]2C(=O)CC[C@@]3(O)[C@H]1C5,inactive,inactive,inactive,inactive,inactive,,,,,,,,,inactive,,,-2.21% (inactive) and -3.34% (inactive),,
O=Cc1ccc2c(c1)OCO2,inactive,inactive,inactive,inactive,inactive,inactive,,inactive,inactive,inactive,inactive,,31.3 µM (active),inactive,,,,,
CC(C)N(C(=O)COc1nnc(C(F)(F)F)s1)c1ccc(F)cc1,inactive,inactive,inactive,inactive,inactive,39.9 µM (active),inactive,,inactive,inactive,1 µM (active),35.6 µM (active),39.9 µM (active),inactive,,,,,
IC(I)=C(I)I,17.2 µM (active),inactive,4.86 µM (active),4.86 µM (active),68.6 µM (active),inactive,,inactive,inactive,inactive,7.1 µM (active),3.56 µM (active),10 µM (active),inactive,inactive,,,,
CCOP(=S)(Oc1ccc([N+](=O)[O-])cc1)c1ccccc1 (stereo not drawn),inactive,inactive,inactive,inactive,inactive,,inactive,inactive,,,0.159 µM (active),0.564 µM (active),5.64 µM (active),0.616 µM (active),1.59 µM (active),inactive,,,
C=CCCl,inactive,inactive,inactive,inactive,inactive,inactive,inactive,inactive,inactive,inactive,inactive,inactive,,inactive,inactive,,,,
CCCCCCCCCC(=O)O[C@H]1CC[C@H]2[C@@H]3CCC4=CC(=O)CC[C@@H]4[C@H]3CC[C@]12C,inactive,inactive,inactive,inactive,inactive,inactive,inactive,inactive,inactive,inactive,21.9 µM (active),15.5 µM (active),inactive,inactive,,,-0.997% (inactive),inactive,inactive
CCCCOC(=O)c1ccccc1C(=O)OCc1ccccc1,inactive and 48.6 µM (active),inactive,inactive,inactive,inactive,inactive,,inactive,inactive,inactive and 71 µM (active),1.78 µM (active) and 1.12 µM (active),8.92 µM (active) and 10 µM (active),15.9 µM (active) and 12.7 µM (active),,inactive,,,,
CN(N=O)c1ccc([N+](=O)[O-])cc1,inactive,inactive,inactive,inactive,inactive,63.3 µM (active),inactive,,inactive,,35.6 µM (active),,6.33 µM (active),inactive,inactive,,,,
Nc1ccc(N=Nc2ccc(-c3ccc(N=Nc4c(S(=O)(=O)O)cc5cc(S(=O)(=O)O)c(N=Nc6ccccc6)c(O)c5c4N)cc3)cc2)c(N)c1,17.6 µM (active),inactive,17.6 µM (active),inactive,19.7 µM (active),inactive,inactive,inactive,inactive,,inactive,,,inactive,,,,,
C[N+](C)(C)CCCl,inactive,inactive,inactive,inactive,inactive,inactive,inactive,inactive,inactive,inactive,inactive,inactive,inactive,inactive,inactive,,,,
